Laboratory results from ChEMBL document CHEMBL3988442, “University of Dundee, Small-Polar-MMV Screening Library” (2021).

What was measured:
[1] = biological target: T1, Aspartate--tRNA(Asp/Asn) ligase (Mycobacterium tuberculosis (strain ATCC 25618 / H37Rv)) (UniProt P9WFW3); test: Assay for Asp RNA synthetase-1 from Mycobacterium tuberculosis; format: functional; design: scale not given: direction of the effect not stated beside the values; conditions: 30 µM; note: in the data most compounds retested in dose-response had high values
T1 sequence (whole entry): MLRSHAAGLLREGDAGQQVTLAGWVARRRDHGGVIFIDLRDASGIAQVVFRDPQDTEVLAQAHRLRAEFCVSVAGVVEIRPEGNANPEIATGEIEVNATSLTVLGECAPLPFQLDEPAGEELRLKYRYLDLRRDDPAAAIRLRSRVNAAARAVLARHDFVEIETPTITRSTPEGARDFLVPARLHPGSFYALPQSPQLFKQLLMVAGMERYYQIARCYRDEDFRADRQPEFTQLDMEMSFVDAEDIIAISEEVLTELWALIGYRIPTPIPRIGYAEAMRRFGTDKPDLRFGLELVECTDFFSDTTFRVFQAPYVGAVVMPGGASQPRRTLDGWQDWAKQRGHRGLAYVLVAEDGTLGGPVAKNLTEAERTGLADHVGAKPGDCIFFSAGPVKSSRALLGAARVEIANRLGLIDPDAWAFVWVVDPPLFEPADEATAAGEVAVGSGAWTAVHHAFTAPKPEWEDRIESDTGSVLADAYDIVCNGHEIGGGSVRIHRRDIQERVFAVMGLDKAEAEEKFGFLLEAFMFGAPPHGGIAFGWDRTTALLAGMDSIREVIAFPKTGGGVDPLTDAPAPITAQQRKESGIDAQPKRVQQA

[2] = biological target: Shiga toxin 2 (Escherichia coli O157:H7) (UniProt P09385+P09386); test: E. coli 0.157:H7 Shiga Toxin SOP - stx2 screening assay; format: functional; design: scale not given: direction of the effect not stated beside the values; conditions: 30 µM

| SMILES | Percent Effect [1] [%] | Percent Effect [2] [%] |
| --- | --- | --- |
| Cc1cnn(CC2CCCN2Cc2coc(-c3cccs3)n2)c1 (configuration not stated) | 1.41 | 4.89 |
| Cn1ccnc1CN1CCN(CC(=O)NCC(F)(F)F)CC1 | 1.97 | 18.6 |
| CCc1nc(CC(=O)N2CCOCC2c2ncon2)cs1 (configuration not stated) | 1.11 | 11.7 |
| CCCN1CCN(C(=O)c2cnccn2)[C@H]2CS(=O)(=O)C[C@H]21 | -3.33 | -11.3 |
| CN(C)S(=O)(=O)c1ccc(CN2CCCC2CO)o1 (configuration not stated) | -0.169 | 24 |
| CCN1CCN(C2CCN(Cc3ncc(C(C)(C)C)o3)CC2)C1=O | -3.69 | 6.2 |
| COc1c(C2CCCN2CC(=O)Nc2cc(C)no2)c(C)nn1C (configuration not stated) | 2.74 | 12.9 |
| c1cncc(OCc2noc3c2CN(Cc2ccoc2)CC3)c1 | 2.82 | -31.1 |
| CC(O)CN1CCN(C(=O)c2ccc(N(C)C)nn2)CC1 (configuration not stated) | -6.65 | -70.5 |
| CN(CC1CCCO1)C1CCN(CCc2ccccn2)CC1 (configuration not stated) | 3.12 | -6.44 |
| O=C(c1cnc(C2CC2)s1)N1CCCCC1Cn1cccn1 (configuration not stated) | -8.43 | -18.5 |
